{"source": "the supplement of paper PMC9135407", "tested_on": "primary human hepatic stellate cells (donor 1)", "test": "scaled lipid accumulation score (0 = DMSO-like, 1 = nortriptyline-like); higher = stronger HSC inactivation (lipid re-accumulation), active = hit call of the paper", "settings": "48 h", "protocol": "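Primary lipid accumulation screen in primary human hepatic stellate cell myofibroblasts (donor 1, passage 8) in 384-well plates. 100 nL of library compound was pin-transferred into 30 µL medium in duplicate, and cells were treated for 48 h. The 'Scaled' score combines distance from plate baseline, toxicity and reproducibility penalties, and is normalised to nortriptyline (positive) and DMSO (negative) controls on each plate. A hit is defined as scaled >0.85 or among the top 3 wells per plate.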", "key": {"[1]": {"settings": "library stock concentration: 10 mM"}, "[2]": {"settings": "library stock concentration: 1 mM"}, "[3]": {"settings": "library stock concentration: 3.33 mM"}}, "note": "Values joined by “and” are separate entries in the source; they are usually repeats but may differ in a detail not shown here. Equal entries are not always repeated. Structures can show the parent of a compound that is named as a salt. Out of some 5,800 compounds screened, about 620 (11%) showed activity. For the sample, actives were picked, then their nearest neighbours and some compounds at random. Values without a mark were called inactive.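 How the source made its calls: active = score above a cut-off or among the top three wells of a plate; in these data no inactive exceeds 0.85.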"}
{"smiles": "CCN(CC)CCCC(C)Nc1c2ccc(Cl)cc2nc2ccc(OC)cc12", "note": "(centres undefined) [Quinacrine hydrochloride]", "values": [{"measurement": "scaled lipid accumulation score", "setting": "[1]", "result": 0.586}]}
{"smiles": "c1ccc(-c2[nH]ncc2-c2ccnc3ccccc23)nc1", "values": [{"measurement": "scaled lipid accumulation score", "setting": "[2]", "result": "≤ 0"}, {"measurement": "scaled lipid accumulation score", "setting": "[1]", "result": "≤ -0.001"}]}
{"smiles": "CC1=C(/C=C/C(C)=C/C=C/C(C)=C/CO)C(C)(C)CCC1", "note": "[Retinol]", "values": [{"measurement": "scaled lipid accumulation score", "setting": "library stock concentration: 7 mM", "result": "≤ 0"}, {"measurement": "scaled lipid accumulation score", "setting": "[1]", "result": "≤ 0"}]}
{"smiles": "NC(=O)c1cc[n+](CC2=C(C(=O)[O-])N3C(=O)[C@@H](NC(=O)Cc4cccs4)[C@H]3SC2)cc1", "note": "[Cefalonium]", "values": [{"measurement": "scaled lipid accumulation score", "result": "≤ 0"}]}
{"smiles": "O=NN(CCCl)C(=O)NC1CCCCC1", "note": "[Lomustine]", "values": [{"measurement": "scaled lipid accumulation score", "setting": "[3]", "result": 0.044}, {"measurement": "scaled lipid accumulation score", "setting": "library stock concentration: 8.6 mM", "result": 0.014}, {"measurement": "scaled lipid accumulation score", "setting": "[1]", "result": "≤ 0"}]}
{"smiles": "CN1C2CCC1CC(OC(=O)C(O)c1ccccc1)C2", "note": "(centres undefined) [Homatropine Bromide]", "values": [{"measurement": "scaled lipid accumulation score", "setting": "[3]", "result": "≤ 0"}, {"measurement": "scaled lipid accumulation score", "setting": "[1]", "result": "≤ -0.001"}]}
{"smiles": "CN1[C@@H]2CC[C@H]1C[C@@H](OC(=O)C(O)c1ccccc1)C2", "note": "(mixture of isomers) [Homatropine hydrobromide (R,S)]", "values": [{"measurement": "scaled lipid accumulation score", "result": 0.043}]}
{"smiles": "CN1[C@@H]2CC[C@H]1C[C@@H](OC(=O)C(O)c1ccccc1)C2", "note": "(mixture of isomers) [DL-Homatropine hydrobromide]", "values": [{"measurement": "scaled lipid accumulation score", "setting": "[1]", "result": 0.242}]}
{"smiles": "C1[C@@H](N(C)[C@@H]2C1)C[C@@H](OC(c3ccccc3)c4ccccc4)C2.CS(O)(=O)=O", "note": "(some centres undefined) [Benztropine mesylate]", "values": [{"measurement": "scaled lipid accumulation score", "setting": "[1]", "result": "0.873 (active)"}]}
{"smiles": "CN1C2CCC1CC(OC(=O)C(O)c1ccccc1)C2", "note": "(centres undefined) [Homatropine bromide]", "values": [{"measurement": "scaled lipid accumulation score", "setting": "[1]", "result": "≤ 0"}]}
{"smiles": "CN1CCC(OC(c2ccccc2)c2ccccc2)CC1", "note": "[Diphenylpyraline hydrochloride]", "values": [{"measurement": "scaled lipid accumulation score", "result": 0.332}, {"measurement": "scaled lipid accumulation score", "setting": "library stock concentration: 6.3 mM", "result": 0.256}, {"measurement": "scaled lipid accumulation score", "setting": "[1]", "result": 0.235}]}
{"smiles": "CN1[C@@H]2CC[C@H]1C[C@@H](OC(c1ccccc1)c1ccccc1)C2", "note": "[Benztropine mesylate]", "values": [{"measurement": "scaled lipid accumulation score", "setting": "[3]", "result": 0.003}]}
{"smiles": "CN1[C@@H]2CC[C@H]1C[C@@H](OC(c1ccccc1)c1ccccc1)C2", "note": "[Benztropine]", "values": [{"measurement": "scaled lipid accumulation score", "setting": "library stock concentration: 4.9 mM", "result": 0.193}, {"measurement": "scaled lipid accumulation score", "setting": "[1]", "result": 0.38}]}
{"smiles": "CN1C2CCC1CC(OC(c1ccccc1)c1ccccc1)C2.CS(=O)(=O)O", "note": "(centres undefined) [Benztropine mesylate]", "values": [{"measurement": "scaled lipid accumulation score", "setting": "[1]", "result": "1.05 (active)"}]}
{"smiles": "CN1[C@@H]2CC[C@H]1C[C@@H](OC(c1ccccc1)c1ccccc1)C2", "note": "[Cogentin Mesylate]", "values": [{"measurement": "scaled lipid accumulation score", "setting": "[1]", "result": 0.598}]}
{"smiles": "CCOC(=O)Nc1cc(-c2ccc(C)c(NS(C)(=O)=O)c2)nn2c(C)nnc12", "note": "[Bromosporine]", "values": [{"measurement": "scaled lipid accumulation score", "setting": "[3]", "result": 0.166}, {"measurement": "scaled lipid accumulation score", "setting": "[1]", "result": 0.621}]}
{"smiles": "CCCCCCCCCCCCCCCCOC[C@H](CO)OC(C)=O", "note": "[Hexadecyl Acetyl Glycerol]", "values": [{"measurement": "scaled lipid accumulation score", "setting": "[2]", "result": "≤ 0"}]}
{"smiles": "CNC(=O)c1ccccc1Nc1nc(Nc2ccc(N3CCOCC3)cc2OC)ncc1Cl", "values": [{"measurement": "scaled lipid accumulation score", "setting": "library stock concentration: 80 uM", "result": "≤ -0.016"}, {"measurement": "scaled lipid accumulation score", "setting": "library stock concentration: 400 uM", "result": "≤ -0.016"}, {"measurement": "scaled lipid accumulation score", "setting": "library stock concentration: 2 mM", "result": "≤ -0.016"}, {"measurement": "scaled lipid accumulation score", "setting": "[3]", "result": "≤ 0"}, {"measurement": "scaled lipid accumulation score", "setting": "[1]", "result": "≤ 0 and ≤ -0.016"}]}
{"smiles": "CNC(=O)c1c(F)cccc1Nc1nc(Nc2cc3c(cc2OC)CCN3C(=O)CN(C)C)nc2[nH]ccc12", "note": "[listing 1 of 2 here]", "values": [{"measurement": "scaled lipid accumulation score", "setting": "[3]", "result": "0.98 (active)"}]}
{"smiles": "CNC(=O)c1c(F)cccc1Nc1nc(Nc2cc3c(cc2OC)CCN3C(=O)CN(C)C)nc2[nH]ccc12", "note": "[listing 2 of 2 here]", "values": [{"measurement": "scaled lipid accumulation score", "setting": "[1]", "result": 0.776}]}
{"smiles": "O=C(c1ccc2c(c1)OCCO2)N1CCCCC1", "values": [{"measurement": "scaled lipid accumulation score", "setting": "[1]", "result": "≤ -0.07"}]}
{"smiles": "COC(=O)C1=CC[C@@]23CC[C@@H]([C@@](C)(/C=C/C=C(\\C)C(=O)O)OC2=O)[C@@]3(OC(C)=O)CC1", "note": "[Pseudolaric Acid B]", "values": [{"measurement": "scaled lipid accumulation score", "setting": "[2]", "result": "≤ 0"}]}
{"smiles": "CCCC[C@H](C)C[C@H](O)/C=C/[C@H]1[C@H](O)CC(=O)[C@@H]1CCCCC(CC(=O)O)OC", "note": "(some centres undefined) [3-methoxy Limaprost]", "values": [{"measurement": "scaled lipid accumulation score", "setting": "[2]", "result": 0.012}]}
{"smiles": "CCCCCC(=O)OC[C@H](CO)OC(=O)CCCCC", "note": "[1,2-Dihexanoyl-sn-glycerol]", "values": [{"measurement": "scaled lipid accumulation score", "setting": "[2]", "result": 0.007}]}
{"smiles": "CC(C)(C=O)Cc1cc(C(C)(C)C)c(O)c(C(C)(C)C)c1", "values": [{"measurement": "scaled lipid accumulation score", "setting": "[1]", "result": "0.21 and ≤ -0.006"}]}
{"smiles": "CC(C)(CO)Cc1cc(C(C)(C)C)c(O)c(C(C)(C)C)c1", "note": "[listing 1 of 2 here]", "values": [{"measurement": "scaled lipid accumulation score", "setting": "[1]", "result": "0.861 (active)"}]}
{"smiles": "CC(C)(CO)Cc1cc(C(C)(C)C)c(O)c(C(C)(C)C)c1", "note": "[listing 2 of 2 here]", "values": [{"measurement": "scaled lipid accumulation score", "setting": "[1]", "result": 0.139}]}
{"smiles": "N.N.O=C([O-])C[O-].[Pt+2]", "note": "[Nedaplatin]", "values": [{"measurement": "scaled lipid accumulation score", "setting": "library stock concentration: 6.6 mM", "result": 0.028}]}
{"smiles": "CC(C)[C@@H](O)CC[C@@H](C)[C@H]1CC[C@H]2[C@@H]3CC=C4C[C@@H](O)CC[C@]4(C)[C@H]3CC[C@]12C", "note": "[24(S)-hydroxycholesterol]", "values": [{"measurement": "scaled lipid accumulation score", "setting": "library stock concentration: 12.4 mM", "result": 0.006}]}
{"smiles": "CN(C)Cc1ccc(-c2nc3cccc4c3n2CCNC4=O)cc1", "values": [{"measurement": "scaled lipid accumulation score", "setting": "[3]", "result": 0.037}, {"measurement": "scaled lipid accumulation score", "setting": "[1]", "result": 0.491}]}
